The nature of test [1]: stimulators of insulin release from INS-1E, primary screen, cell-based, 5 mM glucose, NPC library (AID 1117329;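 active means compound raises insulin release from rat beta cells at 5 mM glucose, no numeric limit stated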). The following applies: rat INS-1E insulin secretion, at 10 µM, stronger effect = higher value.
The nature of test [2]: growth inhibition of GSK3B-pretreated HCT116 cells – cell-based, CellTiter-Glo, 0.2 to 20 µM (AID 1117336;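 active means compounds lowering colon cancer cell viability after pretreatment blocking the GSK3B kinase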). Conditions: HCT116 viability after GSK3B inhibitor, at 20 µM, stronger effect = higher value.
Test [3] is described as follows: inhibition of endothelial tube formation, primary screen, imaging, VEGF stimulated, CD31 staining, tube area, NPC library (AID 1117340;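 active means compound that reduces growth-factor-driven endothelial tube area in a mixed cell culture, no cutoff stated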). The following applies: VEGF-stimulated ADSC/ECFC co-culture, at 10 µM, stronger effect = higher value.
A short description of test [4]: glucagon-like peptide 1 release enhancers, primary assay, NCI-H716 cell line, NPC library (AID 1117341;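 active means compound raises GLP1 secretion from the human gut endocrine cells, with no numeric limit stated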). The following applies: NCI-H716 cells, at 10 µM, stronger effect = higher value.
Test [5] can be described thus: HCT116 colon cancer cell growth inhibition, primary screen, CellTiter-Glo luminescence, NPC library (AID 1117342;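 active means compounds that lower survival of HCT116 colon cancer cells in the luminescence readout, no numeric limit stated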). Conditions: at 20 µM (top of the series).
Test [6] can be described thus: CellTiter-Glo luminescent readout of SW480 viability loss, NPC library primary (AID 1117343;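 active means compounds that lower viability of the colon cancer cells in the luminescence readout, with no numeric limit stated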). Conditions: CellTiter-Glo luminescence; at 20 µM (top of the series).
A short description of test [7]: decreased DLD-1 cellular survival, CellTiter-Glo luminescent readout, NPC compound collection, primary HTS (AID 1117346;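 active means compounds that lower survival of DLD-1 colon cancer cells in the luminescence readout, no cutoff given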). The following applies: DLD-1 viability, CellTiter-Glo luminescence; at 20 µM (top of the series).
The target in test [8] is 6-phosphogluconate dehydrogenase, decarboxylating (Homo sapiens) (UniProt P52209). The test is described as follows: 6PGD enzyme inhibitors, primary screen, biochemical, human, recombinant enzyme, NADPH absorbance (AID 1159550). The following applies: recombinant 6PGD, NADPH absorbance 341 nm; at 10 µM; stronger effect = higher value.
Sequence of 6-phosphogluconate dehydrogenase, decarboxylating (Homo sapiens) (P52209 whole entry, looked up): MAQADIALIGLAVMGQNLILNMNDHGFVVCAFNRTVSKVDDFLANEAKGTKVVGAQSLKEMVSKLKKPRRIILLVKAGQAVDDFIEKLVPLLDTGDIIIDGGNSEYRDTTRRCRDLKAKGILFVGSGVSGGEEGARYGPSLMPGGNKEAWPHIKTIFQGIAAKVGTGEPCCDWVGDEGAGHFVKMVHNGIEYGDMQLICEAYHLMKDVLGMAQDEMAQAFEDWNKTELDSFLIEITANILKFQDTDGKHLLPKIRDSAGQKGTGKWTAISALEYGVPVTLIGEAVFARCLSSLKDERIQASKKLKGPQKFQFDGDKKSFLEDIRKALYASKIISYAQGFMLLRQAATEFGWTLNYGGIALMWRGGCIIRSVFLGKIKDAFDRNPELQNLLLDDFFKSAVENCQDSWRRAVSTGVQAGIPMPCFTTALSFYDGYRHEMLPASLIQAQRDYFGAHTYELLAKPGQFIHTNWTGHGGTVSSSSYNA
The nature of test [9]: differential killing of epithelial or mesenchymal cells, primary screen, imaging, PC-3E GFP, TEM4-18 mCherry, co-culture (AID 1345086;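 active means compounds killing one labelled cell type while sparing the other, by normalised counts and ratio limits, not self-fluorescent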;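 on all read-outs here: cells exposed to compound for 72 h before imaging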;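 on red/green cell ratio (normalised): normalised mesenchymal count divided by normalised epithelial count so high means epithelial killing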). The following applies: imaging cell counts, at 1 µM; for red/green cell ratio (normalised): actives lie on both sides, counts scaled to control wells, 1 = unselective.
[10] abbreviates: measured here: epithelial PC-3E GFP cell survival.
The mark [11] stands for this setting: measured here: mesenchymal TEM4-18 mCherry cell survival.

The source made the active and inactive calls.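 How the source made its calls, unless noted: active means at least 20% inhibition of 6-phosphogluconate dehydrogenase activity; inactive means the rest.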

As for `COc1cc(C(=O)NCc2ccc(OCCN(C)C)cc2)cc(OC)c1OC`, the insulin secretion stimulation in [1] was 2.5% (inactive). Further, in [2], the viability decrease was 19.5% (inactive). Moreover, the tube area decrease in test [3] is 16.6% (inactive). In addition, the GLP1 secretion stimulation in test [4] is -2.4% (inactive). The inhibition of viability in [5] is -8.75% (inactive). The values for the viability decrease (inhibition) in [6] and in [7] were -11.4% (inactive) and -8.9% (inactive), respectively. In addition, the inhibition in [8] was 10.5% (inactive). The red/green cell ratio (normalised) in test [9] was 0.88 (inactive). Moreover, the normalised cell number in [9] (setting [10]) was found to be 1.34; in test [9] (setting [11]) it was 1.18.
`O=C1OC(c2ccc(O)cc2)(c2ccc(O)cc2)c2ccccc21`: the insulin secretion stimulation in test [1] is 11.5% (inactive). Moreover, the viability decrease in test [2] was 31.1% (inactive). In addition, in test [3], the tube area decrease was 14.1% (inactive). Moreover, in [4], the GLP1 secretion stimulation was 11.8% (inactive). For the same molecule, in [5], the inhibition of viability was 12% (inactive). Moreover, the values for the viability decrease (inhibition) in [6] and in [7] were 80.7% (active) and 43.5% (inactive), respectively. The inhibition in [8] was -2.11% (inactive). For the same molecule, in test [9], the red/green cell ratio (normalised) is 1.12 (inactive). For the same molecule, the normalised cell number in [9] (setting [10]) was 0.94; in test [9] (setting [11]) it was 1.05.
Turning to `Oc1c(Cl)cc(Cl)cc1Sc1cc(Cl)cc(Cl)c1O`, the insulin secretion stimulation in test [1] was 5.2% (inactive). Moreover, in test [2], the viability decrease is 99.2% (active). Moreover, the tube area decrease in [3] is 103% (active). Besides, in [4], the GLP1 secretion stimulation is 23.6% (active). In addition, in test [5], the inhibition of viability was 103% (active). Moreover, the viability decrease (inhibition) in test [6] is 113% (active); in [7], 102% (active). In addition, the inhibition in test [8] is -6.91% (inactive). The red/green cell ratio (normalised) in test [9] was 0.99 (inactive). The normalised cell number is 1.15 in [9] (setting [10]) and 1.14 in test [9] (setting [11]).
As to `CCCCOC(=O)c1ccc(N)cc1`, the insulin secretion stimulation in [1] was 0.4% (inactive). Further, the viability decrease in test [2] is 27.7% (inactive). Besides, in [3], the tube area decrease is 20.7% (inactive). Further, in test [4], the GLP1 secretion stimulation is 0.1% (inactive). The inhibition of viability in test [5] was -21.1% (inactive). Moreover, the viability decrease (inhibition) in [6] was 118% (active); in [7], 59.9% (active). Besides, in test [8], the inhibition was -3.52% (inactive). Also, the red/green cell ratio (normalised) in test [9] is 1.07 (inactive). In addition, the normalised cell number in test [9] (setting [10]) turned out to be 0.97; in test [9] (setting [11]), 1.04.
`Cc1c(C(N)=O)cc([N+](=O)[O-])cc1[N+](=O)[O-]`: the insulin secretion stimulation in [1] is -3.2% (inactive). Also, the viability decrease in test [2] is 13.7% (inactive). In test [3], the tube area decrease is -5.4% (inactive). For the same molecule, the GLP1 secretion stimulation in test [4] was 2.8% (inactive). Moreover, the inhibition of viability in test [5] is -20% (inactive). The results for the viability decrease (inhibition) in [6] and in [7] were 34% (inactive) and 19.3% (inactive), respectively. Besides, the inhibition in test [8] was -17.5% (inactive). Further, the red/green cell ratio (normalised) in test [9] is 0.99 (inactive). The normalised cell number is 0.91 in test [9] (setting [10]) and 0.9 in test [9] (setting [11]).
In the case of `CCCCCCc1ccc(O)cc1O`, in test [1], the insulin secretion stimulation was 9.8% (inactive). In addition, the viability decrease in [2] is 65.4% (active). For the same molecule, in [3], the tube area decrease is 30.7% (inactive). The GLP1 secretion stimulation in test [4] was 4.2% (inactive). In test [5], the inhibition of viability is 41.8% (inactive). Further, the values for the viability decrease (inhibition) in [6] and in test [7] were 84.1% (active) and 56.2% (active), respectively. Further, the inhibition in test [8] was -8.5% (inactive). The red/green cell ratio (normalised) in test [9] is 0.84 (inactive). Moreover, the normalised cell number in [9] (setting [10]) amounted to 1.14; in test [9] (setting [11]) it was 0.96.
Consider `O=c1ccc2ccccc2o1`, for which, in test [1], the insulin secretion stimulation is -1.8% (inactive). The viability decrease in test [2] was 3.65% (inactive). In addition, the tube area decrease in test [3] is -29.2% (inactive). In addition, in [4], the GLP1 secretion stimulation was 2.9% (inactive). Moreover, the inhibition of viability in [5] was 12.6% (inactive). In addition, the results for the viability decrease (inhibition) in [6] and in test [7] were 19.6% (inactive) and 6% (inactive), respectively. Also, the inhibition in [8] is -18.6% (inactive). Moreover, the red/green cell ratio (normalised) in test [9] is 1.12 (inactive). Also, the normalised cell number in test [9] (setting [10]) is 0.98; in [9] (setting [11]) it was 1.1.
Take `CCC(Cc1c(I)cc(I)c(N)c1I)C(=O)O` (centres undefined): the insulin secretion stimulation in [1] was 0.8% (inactive). Moreover, the viability decrease in test [2] was -70.8% (inactive). In addition, in test [3], the tube area decrease is 4% (inactive). For the same molecule, in test [4], the GLP1 secretion stimulation was 1.8% (inactive). The inhibition of viability in test [5] was 7.7% (inactive). For the same molecule, the viability decrease (inhibition) in test [6] was 18.6% (inactive); in [7] it was -5.3% (inactive). The inhibition in test [8] was -0.317% (inactive). Further, the red/green cell ratio (normalised) in test [9] is 1.11 (inactive). The normalised cell number is 1.2 in [9] (setting [10]) and 1.33 in test [9] (setting [11]).
Take `Nc1ccc(S(=O)(=O)Nc2cnc3ccccc3n2)cc1`: the insulin secretion stimulation in [1] was 1.2% (inactive). The viability decrease in test [2] is 21% (inactive). Further, the tube area decrease in [3] is -18.5% (inactive). Besides, the GLP1 secretion stimulation in test [4] is 4.1% (inactive). In addition, in test [5], the inhibition of viability was 0.93% (inactive). Moreover, the viability decrease (inhibition) was -1% (inactive) in test [6] and -9.7% (inactive) in [7]. Besides, the inhibition in test [8] is 10.4% (inactive). In test [9], the red/green cell ratio (normalised) is 1.03 (inactive). Besides, the normalised cell number in test [9] (setting [10]) was 1.09; in [9] (setting [11]), 1.11.
`CCCc1ncc(C[n+]2ccccc2C)c(N)n1`: in test [1], the insulin secretion stimulation is 0.95% (inactive). In addition, the viability decrease in test [2] is -5.4% (inactive). In [3], the tube area decrease is 6.7% (inactive). The GLP1 secretion stimulation in [4] is 0.7% (inactive). The inhibition of viability in test [5] is -12.5% (inactive). Moreover, the results for the viability decrease (inhibition) in [6] and in [7] were -33.4% (inactive) and -13.4% (inactive), respectively. Moreover, the inhibition in [8] was -3.15% (inactive). The red/green cell ratio (normalised) in test [9] is 0.95 (inactive). Besides, the normalised cell number in test [9] (setting [10]) is 1.35; in test [9] (setting [11]) it was 1.28.
Take `O=C(O)CCCCC1CCSS1` (centres undefined): the insulin secretion stimulation in test [1] is -1.9% (inactive). In test [2], the viability decrease is 3.2% (inactive). For the same molecule, the tube area decrease in test [3] is 10.9% (inactive). Also, the GLP1 secretion stimulation in test [4] is 0.5% (inactive). Further, the inhibition of viability in [5] is 14.7% (inactive). Besides, the results for the viability decrease (inhibition) in [6] and in test [7] were 29.9% (inactive) and -0.7% (inactive), respectively. In addition, in test [8], the inhibition is 14.8% (inactive). For the same molecule, in test [9], the red/green cell ratio (normalised) is 0.99 (inactive). Further, the normalised cell number in [9] (setting [10]) was 0.91; in test [9] (setting [11]) it was 0.9.
Regarding `C[N+](C)(C)CCCCCC[N+](C)(C)C`, the insulin secretion stimulation in test [1] was 0.75% (inactive). Besides, the viability decrease in [2] is 10.7% (inactive). Also, in [3], the tube area decrease is -10.2% (inactive). Moreover, the GLP1 secretion stimulation in [4] was -1.6% (inactive). Also, the inhibition of viability in [5] was 13.3% (inactive). The figures for the viability decrease (inhibition) in test [6] and in test [7] were -4.3% (inactive) and 5.4% (inactive), respectively. The inhibition in test [8] is 12.6% (inactive). Moreover, the red/green cell ratio (normalised) in test [9] is 0.92 (inactive). The results for the normalised cell number in test [9] (setting [10]) and in test [9] (setting [11]) were 1.09 and 1, respectively.
For `C=C1c2cccc(O)c2C(O)=C2C(=O)[C@]3(O)C(O)=C(C(N)=O)C(=O)[C@@H](N(C)C)[C@@H]3[C@@H](O)[C@H]12`, the insulin secretion stimulation in test [1] was -1.8% (inactive). In addition, the viability decrease in [2] is -253% (inactive). Besides, the tube area decrease in test [3] was 9.7% (inactive). The GLP1 secretion stimulation in test [4] is 0.4% (inactive). In addition, the inhibition of viability in test [5] was -0.33% (inactive). The values for the viability decrease (inhibition) in [6] and in test [7] were -1.7% (inactive) and 58.4% (active), respectively. For the same molecule, the inhibition in [8] is 13.8% (inactive). The red/green cell ratio (normalised) in [9] was 0.93 (inactive). Also, the figures for the normalised cell number in test [9] (setting [10]) and in test [9] (setting [11]) were 0.85 and 0.79, respectively.
With `O=C1C(O)=C(O)C(=O)C(O)=C1O`, the insulin secretion stimulation in test [1] was 1.9% (inactive). The viability decrease in test [2] is -21% (inactive). Further, the tube area decrease in test [3] was -10.5% (inactive). Further, in test [4], the GLP1 secretion stimulation was -1.5% (inactive). Further, in test [5], the inhibition of viability is -0.4% (inactive). The viability decrease (inhibition) is 27.9% (inactive) in test [6] and 23.1% (inactive) in test [7]. Also, the inhibition in [8] was 10.5% (inactive). In addition, in test [9], the red/green cell ratio (normalised) was 1.1 (inactive). The values for the normalised cell number in test [9] (setting [10]) and in test [9] (setting [11]) were 1.02 and 1.12, respectively.
